Experimental data reported in PubChem BioAssay AID588740 (National Center for Advancing Translational Sciences (NCATS), 2011).
The source made the active and inactive calls. How the calls were made is not given here.

Test: PC3M Cytotoxicity Assay for Compounds that Inhibit the Perinuclear Compartment: SAR
Details: PC3M-GFP viability, ATPLite luminescence, 24 h
From the text: The perinucleolar compartment (PNC) is a non-membrane-bound nuclear subdomain that is associated with but structurally distinct from the nucleolus. The PNC is a heritable trait, in which the number of PNCs per cell in daughter cells often mimics that of their mother cells. The PNC is heterogeneous in shape, is stable through interphase, disassembles during mitosis, and reassembles in early G1. The PNC is concentrated with newly synthesized RNA polymerase III (pol III) RNAs (MRP RNA, RNAse P H1 RNA, hY RNAs[hY1, 2, 5], Alu RNA, and SRP [7SL] RNA) and RNA binding proteins (nucleolin, PTB, CUG-BP, KSRP, Raver1, Raver2, and Rod). […] Extensive in vitro studies have shown that the PNC is unique to tumor cells and preferentially forms in tumor cells derived from solid tissues. Examination of cancer cell lines from various origins and malignant capacities has shown that PNC prevalence correlates with the malignancy of tumors and has the potential to be developed as a pan-cancer prognostic marker. […] Although the PNC is associated with a DNA locus and a handful of components have been identified, much remains to be investigated regarding the structure and function of the PNC and its mechanistic link to cancer. […]
1. […] Luminescencent signal was detected on a Viewlux CCD based imager (PerkinElmer) with a clear filter and a 30 second integration time. […]

| Structure (SMILES) | AC50 |
| --- | --- |
| N=c1c2c(-c3ccccc3)c(-c3ccccc3)n(Cc3ccccc3)c2ncn1C1CCC(O)CC1 (stereo unspecified) | 9.96 µM (active) |
